Assay outcomes as filed in PubChem.
Compounds with a hit are over-represented: about 5.2% of the library has one in this group of screens.
Calb biofilm kill – kills Candida albicans biofilms; C. albicans biofilm + clotrimazole, Alamar Blue; inhibition, % at 6 µM; 85,000 compounds, 0.14% hits;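 active = inhibition above 20%; inactive = inhibition below 20%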;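 note: preformed 24 hr biofilms exposed to compound for 48 hr; 0% = biofilm without compound and 100% = blank killed by clotrimazole plus chlorhexidine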
EphB4 ephrin blk – EphB4-ephrin-B2 interaction antagonism | P54760 | inhibition, % at 7 µM | EphB4 LBD / TNYL-RAW-Alexa532 peptide, fluorescence polarization | 97,000 compounds, 0.15% hits | AID 720;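 active = inhibition above the screen-wide mean inhibition plus 3 SD, cut at about 15% in these data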;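 note: 0% = DMSO wells and 100% = excess unlabeled TNYL-RAW peptide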
Target sequence (P54760 whole entry, looked up, the tested form may be a part): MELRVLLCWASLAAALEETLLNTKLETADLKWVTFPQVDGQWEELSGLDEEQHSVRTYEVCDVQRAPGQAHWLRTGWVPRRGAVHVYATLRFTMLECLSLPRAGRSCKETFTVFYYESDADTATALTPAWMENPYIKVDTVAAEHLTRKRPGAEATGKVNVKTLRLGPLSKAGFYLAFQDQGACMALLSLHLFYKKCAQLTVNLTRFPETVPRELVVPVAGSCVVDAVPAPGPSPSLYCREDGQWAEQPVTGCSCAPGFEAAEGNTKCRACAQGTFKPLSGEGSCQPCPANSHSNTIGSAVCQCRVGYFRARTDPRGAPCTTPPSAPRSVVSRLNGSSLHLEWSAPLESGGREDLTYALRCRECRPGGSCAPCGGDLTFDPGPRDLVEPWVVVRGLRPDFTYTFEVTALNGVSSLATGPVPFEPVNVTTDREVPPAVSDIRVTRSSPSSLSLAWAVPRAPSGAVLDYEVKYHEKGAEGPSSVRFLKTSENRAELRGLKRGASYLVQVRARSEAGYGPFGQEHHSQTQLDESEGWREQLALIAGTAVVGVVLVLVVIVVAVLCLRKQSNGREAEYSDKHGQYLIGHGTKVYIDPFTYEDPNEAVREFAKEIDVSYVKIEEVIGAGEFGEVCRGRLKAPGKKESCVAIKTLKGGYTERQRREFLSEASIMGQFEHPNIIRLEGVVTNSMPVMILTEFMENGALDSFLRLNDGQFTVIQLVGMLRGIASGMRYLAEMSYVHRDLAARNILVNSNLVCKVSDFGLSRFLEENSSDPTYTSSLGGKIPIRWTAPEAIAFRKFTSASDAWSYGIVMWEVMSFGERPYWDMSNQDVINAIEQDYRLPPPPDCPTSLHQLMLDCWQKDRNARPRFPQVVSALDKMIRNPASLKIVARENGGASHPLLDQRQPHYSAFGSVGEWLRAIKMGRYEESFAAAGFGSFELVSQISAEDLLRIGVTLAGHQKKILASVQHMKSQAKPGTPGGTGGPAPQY
PostGolgi yeast – growth inhibition of a yeast mutant, post-Golgi transport screen; post-Golgi transport phenotypic cell assay; inhibition, % at 10 µM; 98,000 compounds, 0.9% hits;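 note: yeast cells grown in 1536-well plates; yeast grown about 18 h at 30C before absorbance read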
PostGolgi ctrl – inhibits growth of the yeast control strain; efflux-deficient yeast background strain, growth absorbance A615, 16 h; inhibition, % at 10 µM; 98,000 compounds, 5% hits
An asterisk follows results filed as active; . = not tested or not shown. Cut-off read from the data, not from the text of the source, unless noted: active = inhibition above about 30%; inactive = the rest.

SMILES	Calb biofilm kill	EphB4 ephrin blk	PostGolgi yeast	PostGolgi ctrl
CCCc1nc(NCc2ccccn2)c2nnn(Cc3ccccc3F)c2n1	3.6	3.5	4.5	100.2*
CN=Cc1nc(-c2ccccc2)oc1O	0.4	-5.2	.	.
Cc1cccc(NS(=O)(=O)c2cc(C(=O)N3CCN(C)CC3)ccc2C)c1	4.0	8.3	-4.2	32.1*
O=C1C2ON(c3ccccc3)C(c3cccnc3)C2C(=O)N1c1ccccc1 (stereo not drawn)	-4.0	.	14.0	6.5
CC(=O)OCCCNc1cc(Sc2nc3ccccc3s2)c2nonc2c1[N+](=O)[O-]	.	7.6	-1.5	43.0*
Cc1nc2sc(C(c3ccco3)N3CCN(c4ccccc4F)CC3)c(O)n2n1 (stereo not drawn)	9.0	-2.5	.	.
Cc1ccc(N2CCN(CC(O)COC3CCCCC3)CC2)cc1 (stereo not drawn)	9.3	7.3	10.0	19.1
O=C(NC1CCCCC1)N1CCCc2ccccc21	-3.0	.	-0.8	1.8
CCCCOc1ccc(S(=O)(=O)Nc2cccnc2)cc1	.	8.0	31.9*	13.7
CC1C(=O)C(C)C(c2ccc3c(c2)OCO3)NC1c1ccc2c(c1)OCO2 (stereo not drawn)	-2.9	-2.9	4.3	35.4*
O=C(/C=C/c1ccccc1Cl)NCc1ccccc1	.	15.6*	5.4	-4.0
CCCc1cc(=O)[nH]c(/N=C(/NC(=O)c2ccccc2)Nc2ccc3c(c2)OCCO3)n1	4.2	-2.0	.	.
CC(=O)c1ccc(N2CCN(C(=O)C3(S(=O)(=O)c4ccc(Cl)cc4)CC3)CC2)cc1	6.1	2.7	-20.5	27.2
Cc1ccc(NS(=O)(=O)c2cc(C(=O)N3CCN(C)CC3)ccc2C)cc1	7.6	8.5	-6.4	-3.6
Cn1nc(-c2ccc(Cl)cc2)nc2c(=O)n(C)c(=O)nc1-2	12.1	-0.1	105.6*	107.4*
Cc1cc(C)n(-c2ccc(C(=O)OC(C)C)cc2)n1	.	-6.4	-6.1	0.0
Cc1ccccc1-c1nnc(SCc2ccc(F)cc2)o1	-0.3	2.2	-2.5	35.4*
CCC(NC(=O)NCCCn1ccnc1)(C(F)(F)F)C(F)(F)F	8.3	.	0.3	11.5
CCOc1cc(/C=N/NC(N)=S)cc(Br)c1OCc1ccccc1C	.	2.4	2.5	66.6*
C=CCn1c(SCCC(=O)O)nc2c1c(=O)n(C)c(=O)n2C	-4.1	-2.1	13.0	0.6
O=S(=O)(NCC1CCCO1)c1ccc(S(=O)(=O)N(Cc2ccccc2F)C2CCCCC2)cc1 (stereo not drawn)	6.3	-0.6	.	.
CCOc1cc(CNn2nnnc2N)cc(Cl)c1OCC(=O)NC(C)(C)C	1.8	3.7	9.3	5.9
C=CCNC(=S)NNC(=O)C(CCCC)CC(C)(C)O (stereo not drawn)	6.1	7.4	.	.
Cc1ccc(NC(C)c2cc(Cl)ccc2O)cc1 (stereo not drawn)	35.5*	5.5	-3.1	-1.1
CCCCn1c(SCC(=O)NCc2ccco2)nc2ccccc2c1=O	.	2.9	-5.5	19.1
SMILES	Calb biofilm kill	EphB4 ephrin blk	PostGolgi yeast	PostGolgi ctrl
CSc1nsc(SCC(=O)Nc2ccc(Br)cn2)n1	.	5.4	0.3	37.8*
CC1CCN(CC(O)COC2CCC(C(C)(C)C)CC2)CC1 (stereo not drawn)	8.6	-1.9	97.0*	97.9*
CCCn1c(=O)[nH]c(=O)c2c1nc(-c1ccccc1)n2CCN1CCOCC1	0.2	11.2	-17.1	-1.0
COc1ccc(/C=C\C(=O)CC(O)(c2ccccc2)C(F)(F)F)cc1 (stereo not drawn)	5.8	-5.2	-4.2	37.7*
CCSc1c(-c2ccccc2)nc2c(C)cccc2c1C(=O)O	.	-5.2	-2.1	10.1
Cc1cc(C)cc(NC(=O)CSc2nc3c(c(=O)n2C)SC(C)C3)c1 (stereo not drawn)	-0.2	.	14.5	-3.3
O=C(Nc1ccc(N2CCOCC2)cc1N1CCOCC1)c1ccco1	9.9	-7.8	-7.3	44.0*
NC(=O)C(c1ccc(Cl)cc1)c1ccc(Sc2ccc(Cl)cc2)nn1 (stereo not drawn)	-3.0	0.8	-1.8	10.3
CCCCN(CC)c1nc(N)c2c(N)nc(OCC)cc2c1C#N	-1.0	5.3	2.4	75.8*
Cc1ccc([N+](=O)[O-])cc1N=C(c1cccc(Br)c1)N1CCOCC1	.	-0.6	22.6	33.6*
CSc1ccccc1NC(=O)COc1ccc(S(=O)(=O)N2CCCC2)cc1	5.7	6.1	-4.1	1.4
O=C(Cc1csc(N2CCOCC2)n1)N/N=C/c1ccc(F)cc1	4.4	5.6	-0.2	3.0
O=C(NCC(=O)N(c1cccnc1)C(C(=O)NCc1ccco1)c1ccccc1)c1ccco1 (stereo not drawn)	6.8	10.2	39.2*	-0.1
O=C(Cn1c(C(=O)N2CCN(C3CCCC3)CC2)cc2sccc21)c1ccccc1	2.2	0.0	9.6	4.7
Cc1ccc(C2CC2C(=O)NNC(=S)Nc2ccc(Cl)cc2)cc1 (stereo not drawn)	-0.1	8.3	.	.
O=C(c1cc(-c2ccc(Cl)cc2)n(-c2ccc(Cl)c(Cl)c2)n1)N1CCOCC1	.	5.6	-8.7	40.4*
CC1(C)CC(=O)C2=C(C1)Oc1nc3ccccc3cc1C2C(C#N)C#N (stereo not drawn)	5.2	-3.6	-6.4	9.0
O=C(c1noc2c1CCCC2)N1CCN(c2ccc(F)cc2)CC1	2.6	-6.7	4.1	34.1*
CCOC(=O)c1ccccc1NC(=O)c1nc2nccc(C)n2n1	6.6	2.5	3.1	40.1*
CCOc1ccc(-c2noc(CCC(=O)NC)n2)cc1OCC	10.2	.	1.0	-7.0
CCOC(=O)c1sc2ccc(S(=O)(=O)N3CCCCC3)cc2c1N	-4.5	4.2	0.3	42.0*
COc1cccc(-c2nc(N3CCC(C)CC3)c3ccccc3n2)c1O	.	-3.0	0.3	72.1*
COc1cc2c(cc1OC)CN(Cc1ccc(C)s1)CC2	6.9	0.8	-0.9	42.9*
CC(/C=N/n1c(C2CCCCC2)n[nH]c1=S)=C\c1ccccc1	.	-5.5	4.2	44.2*
Cc1cc(C)n(C(=O)c2ccc(S(=O)(=O)NCC3CCCO3)cc2)n1 (stereo not drawn)	8.0	-1.3	3.8	12.9
SMILES	Calb biofilm kill	EphB4 ephrin blk	PostGolgi yeast	PostGolgi ctrl
CCOc1ccc(NC(=O)N(C2CCCCC2)C(C)c2ccncc2)cc1 (stereo not drawn)	.	5.0	23.2	23.1
CCSc1nnc(NC(=O)C(CC)Oc2ccccc2)s1 (stereo not drawn)	1.4	.	-4.2	24.1
COc1ccc(CC(=O)NC(=S)Nc2ccc(S(=O)(=O)NC(C)(C)C)cc2)cc1	.	1.8	2.7	38.0*
Cc1cc(S(=O)(=O)N2CCN(c3ccccc3C)CC2)ccc1F	4.3	-0.8	-8.9	30.1*
CCc1ccc2[nH]c(=O)c(CN(Cc3ccccc3)C(=O)Nc3ccccc3OC)cc2c1	4.7	10.1	19.1	70.7*
C=C(C)COc1ccc(-c2[nH]ncc2Oc2ccccc2OC)c(O)c1	8.8	-4.0	11.6	10.1
Cc1ccc(Nc2cc(C)nn2-c2nc(C)cc(=O)[nH]2)cc1	9.9	5.9	94.2*	100.2*
CCOc1ccc(-c2nc(N)ncc2Oc2cccc(OC)c2)c(O)c1	4.9	-4.5	-0.2	26.8
Cc1ccc(Nc2cc(C)nn2-c2nc(C)cc(C)n2)cc1	2.9	-6.0	-3.9	38.9*
CCN1CCN(c2nc(C)c3c(n2)CCCC3=O)CC1	3.8	5.8	0.7	4.1
